From PubChem
Pf Dd2 growth – qHTS Primary assay for Inhibitors of Plasmodium falciparum Dd2 growth in vitro; P. falciparum Dd2 growth, SYBR Green, 72 h; Potency, µM (series often up to 28.9 µM), for inactives: at the top dose activity, negative = inhibition, usual class: inhibitors; 4.3% of 120,000 active; active = well fitted inhibition curve with a large enough effect;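 also: plate controls were DMSO vehicle for no effect and reference drug for full effect; nearly all actives have a fitted effect of over 65% in size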
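Readout: SYBR Green fluorescence, 485 nm excitation, 535 nm emission, after ~16 h lysis at 37C. Before that, Dd2-infected red cells (2.5% hematocrit) grew 72 h with compound, 29 uM top final concentration.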
The depositor's hits bear a star; i = inactive; [ ] = another dose, or the depositor's remark. Only a selection was taken, and hits are over-represented in it overall. Potency is read from the fitted curve at half-maximal effect.

SMILES	Pf Dd2 growth
O=C(NCCCn1ccnc1)c1cnc2c(c1)N(C(=O)CCc1ccccc1)CCC2	-22%[44.1 µM]
COc1ccc(-c2nn(C)c3sc(C(=O)Nc4cc(OC)c(OC)c(OC)c4)cc23)cc1OC	11µM*
NC1CC(c2cc(N3CCN(CCOc4ccccc4)CC3)ncn2)C1 (stereo unspecified)	i
CC(=O)Nc1ccc(S(=O)(=O)N2C[C@@H]3C[C@H](C2)c2ccc(-c4ccc5ccccc5c4)c(=O)n2C3)cc1	-27%
COCC(=O)NC[C@H]1CCN(C2CCSCC2)C[C@H]1N(C)C	i
COc1ccc(C2c3[nH]c4ccc(OC)cc4c3CCN2C(=O)Nc2ccccc2)cc1 (stereo unspecified)	6.3µM*
c1ccc(CN2CCNc3cnc(-c4ccc(N5CCOCC5)cc4)cc3C2)cc1	i
CC(=O)N1CCc2nn(CC(=O)N3CCN(c4ccccc4F)CC3)c(=O)cc2C1	-6%
COC[C@H]1C[C@@H](NCc2cccc(Cl)c2)[C@H](O)[C@@H]1O	i
CCOC(=O)c1ccc2c(c1)N(Cc1ccccc1)C(=O)c1ccccc1S2	-13%
CCCN(CC1CCOC1)S(=O)(=O)c1ccccc1 (stereo unspecified)	i[5.79 µM]
NC(=O)C1CCN(C(=O)c2ccc3c(c2)N(Cc2cccc(Cl)c2)C(=O)c2ccccc2S3(=O)=O)CC1	22%
CCn1cc(-c2ccncc2)cc1C(=O)NCc1ccc(SC)cc1	i
COc1ccc(-c2noc([C@@H](C)NC(=O)c3cc(C)n(C)n3)c2C(=O)O)cc1	-18%[44.1 µM]
COc1ccc(-c2nc(N3CCOCC3)cc3c2CN(Cc2ccccc2)C3=O)cn1	-10%[44.1 µM]
Cc1ccc(NC(=O)N(Cc2ccc3c(c2)OCO3)C2CCN(Cc3ccccc3)CC2)cc1Cl	10µM*
COc1ccc(NC(=O)Cn2c(N(C)Cc3ccccc3)nc(C)cc2=O)cc1Cl	-4%
Cc1cccc(CN2CCc3c(cc(C(=O)O)n3C)C2)c1	i
COc1cccc(CNC(=O)CN2C(=O)NC3(CCCCC3)C2=O)c1	-19%
COc1ccc(-c2ccc3c(c2)C(=O)N2CCN(C(=O)C4CCNCC4)C[C@@H]2C(=O)N3)c(OC)c1	-16%
CCN1CCN(CCNC(=O)C2CCCCC(=O)N2Cc2ccccc2)CC1 (stereo unspecified)	-3%
Cc1cccc2ncc(C(=O)NCc3cc4n(n3)CCCNC4)c(=O)n12	3%
Cc1ccnc(NC(c2ccccc2F)c2ccc3cccnc3c2O)c1 (stereo unspecified)	6.3µM*
COCC(=O)Nc1nc2c(s1)C[C@]1(C)CC[C@@H]3[C@H](OC(=O)[C@H]3C)[C@H]1[C@@H]2C	-4%[44.1 µM]
O=C(CN1C(=O)C2(SCC(=O)N2c2ccc(F)c(F)c2)c2ccccc21)Nc1ccccc1F (stereo unspecified)	13µM*
SMILES	Pf Dd2 growth
O=C(CC1CCOCC1)N1CCN(Cc2cccc(F)c2)CC1	48%
CN(CC1(C)CCOCC1)C(=O)NCc1ccco1	-9%
CCn1c2c(c(=O)n3ncc(C(=O)N4CCN(c5ccc(C(C)=O)cc5)CC4)c13)CN(Cc1ccc(OC)cc1)CC2	10µM*
CCOC(=O)C1(Cc2ccccc2)CCCN(S(=O)(=O)c2cccs2)C1 (stereo unspecified)	-2%
O=C(Cc1cccnc1)N1CCC(N2CC(OCC3CC3)C23CCCCC3)CC1 (stereo unspecified)	7.9µM*
COc1cccc(CC(=O)NCCC2CCN(C(=O)Nc3ccccc3C)CC2)c1	-10%
Cc1nc2n(c1C(=O)N(C)C)CCN(C(=O)c1cc(=O)n(C)c(=O)n1C)C2	-8%
Cc1noc(C)c1C(=O)N1CCC(c2nnc(CN(C)C)n2C)CC1	-9%
COc1cc(C(=O)Nc2ccc(NC(=O)c3ccc(C(C)(C)C)cc3)cc2)cc(OC)c1OC	i
O=C(CC1=C2CCCCC2N(Cc2ccc(F)cc2)C1=O)NC1CC1 (stereo unspecified)	-22%
O=C(Nc1ccc2c(N3CCCC3)ncnc2c1)c1cccc(Br)c1	0.89µM*
CC(C)CN(CC(C)C)S(=O)(=O)c1ccc(C(=O)Nc2sc3c(c2C(N)=O)CCN(C(C)C)C3)cc1	58%
CNCc1ccncc1	106%[44.1 µM]
Cc1cnc(C(=O)NC2C[C@H]3CC[C@@H](C2)N3C(=O)Nc2cccc(C(F)(F)F)c2)cn1 (stereo partly specified)	-9%
CN1CC(=O)N(c2cccnc2)Cc2c(NCC3CC3)ncnc21	-2%[44.1 µM]
Cc1cccc(C)c1NC(=O)C1CCCN1S(=O)(=O)c1cccc2nsnc12 (stereo unspecified)	i
Cc1nc2scc(CC(=O)NC3CCCCC3)n2c(=O)c1-c1cc(C)n(-c2ccccc2F)n1	i
Cc1ccc(C(=O)N2CCCCC23Cc2ccccc2NC3=O)cc1 (stereo unspecified)	-4%[44.1 µM]
COCc1noc(CNc2cc(-c3ccccc3F)nc3ccnn23)n1	i
CCOC(=O)N1CCc2c(sc(NCc3ccc(N(C)C)cc3)c2C(=O)Nc2ccc(OC)cc2)C1	11µM*
CC(=O)Nc1ccc(CN2CCN3C(=O)N(Cc4ccccc4)C[C@H]3C2)cc1	i
CC(C)c1nc2ccc(C(=O)NCc3ccc(N(C)C)cc3)cc2o1	22%
CCOC(=O)c1ccc(NC(=O)CSc2nc3c(c(=O)[nH]2)CN(Cc2ccccc2)CC3)cc1	-10%
O=C(NC1CCCC1)c1ccc2nnc(-c3cncc(Cl)c3)n2c1	1%
COc1ccccc1N1CCN([C@H]2[C@@H]3OC[C@@H](O3)[C@@H](NCc3ccncc3)[C@@H]2O)CC1	-7%[44.1 µM]
SMILES	Pf Dd2 growth
Cc1cc(C(=O)N2CC(F)(F)C[C@H]2c2nc(C3CC3)no2)on1	5%
CC(C)(C)C(=O)N1CCc2nc(-c3ccccc3)nc(-c3ccc(Cl)cc3)c2C1	5µM*
CC1(C)[C@H]2CC[C@@H](CNC(=O)c3cccc(Br)c3)[C@@H]1C2	11µM*
c1cncc(-c2ccnc(NCCCN3CCCc4ccccc43)n2)c1	11µM*
CC(=O)N[C@H](C)c1onc(-c2ccc(Cl)cc2)c1C(=O)O	14%[44.1 µM]
CCN1c2cc(C(=O)Nc3ccc4c(c3)OCCO4)ccc2C(=O)N2CCCCC21 (stereo unspecified)	i
CCc1sc(Nc2cccc(C)c2)nc1-c1cc2cccc(OC)c2oc1=O	-1%
COC[C@@H]1CN(C(=O)c2ccc(C(C)(C)C)cc2)C[C@H]1c1nc(C)no1	-17%
Cc1c(C(=O)NC2CC(c3nnc(CO)n3C3CC3)C2)n(C)c2c(C)cccc12 (stereo unspecified)	i
COC(=O)N(C)C1CCCc2ccccc21 (stereo unspecified)	-21%[44.1 µM]
Cc1ccc(Cn2cc(-c3ccncc3)cc2C(=O)N(C)Cc2ccccc2)cc1	-16%
COc1ccc(-n2nc(C(=O)N3CCN(c4ccc(F)cc4)CC3)c3c4ccccc4n(C)c3c2=O)cc1	27%
CC(=O)N1CCN(C2CCOC3(CCN(S(=O)(=O)c4ccccc4)CC3)C2)CC1 (stereo unspecified)	i
Cc1ccccc1Cn1cc(-c2ccncc2)cc1C(=O)N1CCCC(C)C1 (stereo unspecified)	10µM*
O=C(N1CCN(c2ccccn2)CC1)C1(c2ccc(Cl)cc2)CCOCC1	0%
CCCC1=Nc2cc(C(=O)N3CCC(C)CC3)ccc2Sc2ccc(C)cc21	-23%
COc1cc(OC)cc(-c2onc(C)c2C(=O)NCCCCc2ccccc2)c1	i
